SIRT5 inh – blocks human SIRT5 desuccinylation of peptide | Q9NXA8 | Purified SirT5, succinyl-peptide AMC, trypsin-coupled fluorescence | inhibition, % at 15 µM | 330,000 compounds, 1.1% hits | AID 652115; in the data active = inhibition above about 15%
ERAP1 HTS inh – inhibitors of human ERAP1 aminopeptidase; Q9NZ08; recombinant ERAP1, Leu-AMC fluorescence, 60 min; inhibition, % at 10.7 µM; 340,000 compounds, 0.15% hits;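 active = mean replicate inhibition of at least 30%, or all replicates individually reaching that 30% level; inactive = mean below 30% and not every replicate reaching it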
Casp6 inh – inhibitors of human caspase-6; P55212; purified caspase-6, Z-VEID-R110 cleavage fluorescence; inhibition, % at 12.5 µM; 350,000 compounds, 0.53% hits; AID 686996;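 active = mean inhibition across replicates at least about 35%, with every replicate also reaching that limit, limit read from the data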
Target sequence (P55212 24-179 limits assumed): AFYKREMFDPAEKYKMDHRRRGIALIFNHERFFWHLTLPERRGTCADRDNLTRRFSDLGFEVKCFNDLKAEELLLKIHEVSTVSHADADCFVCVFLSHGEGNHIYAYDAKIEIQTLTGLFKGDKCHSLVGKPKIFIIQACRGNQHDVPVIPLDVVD
Target sequence (P55212 194-293 limits assumed): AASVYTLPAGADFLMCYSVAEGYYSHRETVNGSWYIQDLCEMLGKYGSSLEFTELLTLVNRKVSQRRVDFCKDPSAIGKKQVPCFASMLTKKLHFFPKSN
FGF22 binding – shifts melting point of recombinant human FGF22; activity (Tm shift, normalised), % at 9.99 µM; Q9HCT0; 340,000 compounds, 1.5% hits; recombinant FGF22 thermal shift, SYPRO orange fluorescence; percent of sucrose octasulfate shift, DMSO zero;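 active = mean Tm shift, scaled 0 neutral to 100 positive control, at about 1.3% or above, every replicate too, limit read from the data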
Target sequence (Q9HCT0 whole entry, looked up): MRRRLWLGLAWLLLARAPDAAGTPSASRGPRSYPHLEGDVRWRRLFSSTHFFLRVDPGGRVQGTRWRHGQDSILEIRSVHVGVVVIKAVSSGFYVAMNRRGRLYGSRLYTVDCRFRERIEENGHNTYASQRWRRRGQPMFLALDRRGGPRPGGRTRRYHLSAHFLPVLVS
Of the large screens only hits and unclear results are named; the others gave an inactive call. Shown are actives, neighbours in structure and some others; about 3.1% of the full set was active somewhere.

C[C@@H]1CN([C@@H](C)CO)S(=O)(=O)c2ccc(-c3ccccc3)cc2O[C@@H]1CN(C)C(=O)c1ccc2c(c1)OCO2	SIRT5 inh 16
COC(=O)CN1C(=S)N(c2ccc(F)cc2)C(=O)C1CC(=O)Nc1ccc(F)cc1 (stereo not given)	none (no result: ERAP1 HTS inh)
C[C@H](CO)N1C[C@H](C)[C@H](CN(C)S(=O)(=O)c2ccccc2)Oc2ccc(NC(=O)Nc3ccc4c(c3)OCO4)cc2CC1=O	SIRT5 inh 16
Cn1cnc(S(=O)(=O)N[C@@H]2CC[C@@H](CC(=O)N3CCN(c4ccccc4)CC3)O[C@H]2CO)c1	none
O=C(O)c1cccc(-c2ccc(/C=N/Nc3nn[nH]n3)o2)c1	none
CO[C@H]1CN(C)C(=O)c2cc(NC(C)=O)ccc2OC[C@H](C)N(S(=O)(=O)c2cn(C)cn2)C[C@H]1C	SIRT5 inh 24, Casp6 inh 36
C[C@H](CO)N1C[C@H](C)[C@H](CN(C)Cc2ccccn2)Oc2ncc(C#C[C@@H](C)O)cc2C1=O	none
CN(C1=C(NC(=O)c2ccccc2)C(=O)c2ccccc2C1=O)C1CCS(=O)(=O)C1 (stereo not given)	Casp6 inh 78
CCCN(C)C[C@@H]1Oc2cc(-c3ccccc3OC)ccc2S(=O)(=O)N([C@H](C)CO)C[C@@H]1C	SIRT5 inh 31.9
COc1ccccc1CC(=O)NNS(=O)(=O)c1ccc([N+](=O)[O-])cc1	SIRT5 inh 24.7 (no result: ERAP1 HTS inh)
CCCNC(=O)[C@@H]1[C@@H](CO)[C@@H]2Cn3c(ccc(-c4ccccc4)c3=O)[C@@H]2N1CC1CC1	Casp6 inh 54
Nc1cc2cccnc2cc1Cl	Casp6 inh 62.3
C/C(N)=C(/C#N)C(=O)CN1C(=O)NC(Cc2c[nH]c3ccccc23)C1=O (stereo not given)	Casp6 inh 48
O=C1C=C(O)c2cccc(O)c2C1=O	Casp6 inh 77 (no result: SIRT5 inh)
Cc1ccc(NC(=O)Cn2c([N+](=O)[O-])cnc2C)cc1	none
CCOC(=O)C1(Cc2cccc(Cl)c2)CCCN(C(=O)C2CC2)C1 (stereo not given)	FGF22 binding 43.0
O=C(CCl)Nc1cccc(Oc2ccccc2)c1	FGF22 binding 43
C[C@@H]1CN([C@@H](C)CO)C(=O)c2cc(NC(=O)NC3CCCCC3)ccc2O[C@@H](C)CCCCO[C@H]1CN(C)CC1CCCCC1	none (no result: SIRT5 inh, ERAP1 HTS inh, Casp6 inh)
C[C@H]1CN([C@@H](C)CO)C(=O)c2cccc(NC(=O)Nc3ccc4c(c3)OCO4)c2O[C@@H]1CN(C)Cc1ccc(Oc2ccccc2)cc1	none
CCOc1ccc(OCCn2nnc3ccccc3c2=O)cc1	FGF22 binding 43.8
CSc1ncnc2c1ncn2CCCN1CCN(Cc2cccc3ccccc23)CC1	none
O=C(O)CSc1nnc(COc2ccccc2)n1-c1ccccc1	none
O=C1CN(C(=O)COC(=O)c2ccc([N+](=O)[O-])o2)c2ccccc2N1	Casp6 inh 39
O=C(NC1CCS(=O)(=O)C1)c1cccc(S(=O)(=O)N2CCCCCC2)c1 (stereo not given)	none
CN(C)CC(=O)Nc1ccc2c(c1)[C@@H]1C[C@H](CC(=O)NCCc3ccccc3)O[C@@H](CO)[C@@H]1O2	none
COc1ccc(NC(=O)N2C[C@@H](O)COC[C@H]3O[C@H](CC(=O)N4CCCCC4)CC[C@@H]32)cc1	none
S=c1nccc(-c2cccs2)[nH]1	SIRT5 inh 15
COc1cc(NC(=O)c2cccc3c2C(=O)N(Cc2cccnc2)C3)cc(OC)c1OC	none
C[C@H](CO)N1C[C@H](C)[C@@H](CN(C)CC2CC2)Oc2c(NC(=O)Cc3ccccc3)cccc2C1=O	SIRT5 inh 25
CC(C)CC#Cc1cnc2c(c1)C(=O)N([C@@H](C)CO)C[C@H](C)[C@@H](CN(C)Cc1ccccc1)O2	none
O=C(O)c1cccc(-c2ccc(/C=c3/sc4nc5ccccc5n4c3=O)o2)c1	SIRT5 inh 30, Casp6 inh 37
Cc1ccccc1OCC(=O)Nc1nc2ccccc2[nH]1	FGF22 binding 43
C[C@H]1CN([C@@H](C)CO)C(=O)Cc2cc(NS(C)(=O)=O)ccc2O[C@@H]1CN(C)C(=O)NC1CCCCC1	none
C[C@@H]1CN([C@H](C)CO)C(=O)CCCn2nncc2CO[C@@H]1CN(C)C(=O)CCCN(C)C	none
O=C(CCl)Nc1cn(-c2ccccc2)nc1-c1ccccc1	FGF22 binding 43
COc1cccc(CNC(=O)CCn2ccc3cc(S(=O)(=O)N4CCCC4)ccc32)c1	Casp6 inh 70
CC1CC(C)CN(CC(=O)c2cccs2)C1 (stereo not given)	none
CCS(=O)(=O)c1ccc(O)c(NC(=O)CCCC(=O)O)c1	none (no result: ERAP1 HTS inh)
O=C(Cc1cccc2ccccc12)Nc1ccc2c(c1)C(=O)NC2=O	FGF22 binding 44.3
O=C(c1ccc(-c2ccccc2)cc1)C1CCCN(C(=O)Cn2cncn2)C1 (stereo not given)	FGF22 binding 43
O=C(C[C@H]1C=C[C@@H](NS(=O)(=O)c2ccccc2)[C@@H](CO)O1)N1CCC(Cc2ccccc2)CC1	none
COCCn1c(=O)[nH]c(=O)c2c1nc(-c1ccc(-c3ccc(Cl)cc3[N+](=O)[O-])o1)n2Cc1ccccc1	none
O=C(Nc1ccc(Cl)cn1)c1ccc([N+](=O)[O-])o1	FGF22 binding 43
C[C@@H]1CN([C@@H](C)CO)S(=O)(=O)c2ccc(-c3cccc(C(=O)N(C)C)c3)cc2O[C@H]1CN(C)Cc1ccc2c(c1)OCO2	SIRT5 inh 19
CC(=O)CC1c2cc(F)ccc2C=C(c2ccsc2)N1c1ccc(C#Cc2cncn2C)cc1 (stereo not given)	FGF22 binding 1.8
Cc1ccc(C)c(NC(=O)CN(C)C(=O)c2ccc(S(=O)(=O)N(C)c3ccccc3)cc2)c1	none
C[C@@H]1CCCCO[C@@H](CN(C)Cc2ccc(C(F)(F)F)cc2)[C@H](C)CN([C@H](C)CO)C(=O)c2cc(NS(=O)(=O)c3ccc(Cl)cc3)ccc2O1	SIRT5 inh 16.1
Cc1ccc2nc(SCC(=O)Nc3ccc(C(N)=O)cc3)[nH]c2c1	FGF22 binding 43
O=C(c1ccc(F)cc1)N1CC(=O)N2[C@H](C1)[C@H](c1ccc(C#CCC3CCCC3)cc1)[C@@H]2CO	SIRT5 inh 19.4
Cc1nc2ccc(C(=O)OCc3nnc(-c4ccccc4)o3)cc2nc1C	none
O=C(/C=C/c1ccco1)NCc1ccccn1	none
C=CCNC(=S)Nc1cccc([N+](=O)[O-])c1	none
COCCNC(=O)c1onc(CSc2cccc(OC)c2)c1C(=O)NCCOC	SIRT5 inh 22
O=C(NCC1CC1)[C@H]1[C@H](CO)[C@H]2Cn3c(ccc(-c4cncnc4)c3=O)[C@H]2N1C(=O)NC1CCCC1	none

Assay outcomes deposited in PubChem by Broad Institute.
